# From PubChem BioAssay AID1347056 (Sanford-Burnham Center for Chemical Genomics, 2019)
# Hit rate of the full screen: of about 360,000 compounds, about 3,600 (1%) were called active.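 How the source made its calls: active means compounds whose plate-normalised and pattern-corrected inhibition of the luciferase reporter signal at the single screening dose is 50% or more; inactive means the rest.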 The sample as a whole holds a higher share of actives than the screen did.
# Experiment: inhibitors of TROY-driven NF-kB signaling, primary screen, Q293 LMP1-TROYcd cells, NF-kB luciferase, uHTS (AID 1347056)
# Settings: Q293 LMP1-TROYcd NF-kB luciferase reporter, 4 h; at 10 µM; hits give high values
row,Structure (SMILES),inhibition
1,COc1ccc(OC)c(Nc2nc3ccccc3n3cnnc23)c1,-14.2% (inactive)
2,NC1=NC(=O)S/C1=C\c1ccc(O)cc1,-17.8% (inactive)
3,COc1ccc2nc(-c3ccccn3)ccc2c1,6.94% (inactive)
4,COc1cccc(/C=C/c2ccc3ccccc3n2)c1OC(C)=O,54.2% (active)
5,COc1ccc(/C(N)=N/OC(=O)Cc2ccccc2)cc1,-56.1% (inactive)
6,N#CCSc1nc2c(c(=O)n1Cc1ccccc1)C1(CCCC1)Cc1ccccc1-2,3.7% (inactive)
7,COc1ccccc1C1C(C#N)=C(N)Oc2c1c(-c1ccccc1)nn2-c1ccccc1 (stereo not given),62% (active)
8,O=C(c1ccc2c(c1)C(=O)N(Cc1ccncc1)C2=O)N1CCN(S(=O)(=O)c2ccc(OC(F)(F)F)cc2)CC1,0.85% (inactive)
9,COC(=O)c1sccc1NS(=O)(=O)c1ccc(F)cc1F,10.6% (inactive)
10,S=C(NCc1ccco1)Nc1ccc2c(c1)OCCO2,8.28% (inactive)
11,O=C(CC(O)(C(F)(F)F)C(F)(F)F)Nc1ccc(Cl)c(Cl)c1,59.2% (active)
12,Cc1nc(Nc2ccccc2F)c2nnn(Cc3ccccc3Cl)c2n1,-1.4% (inactive)
13,Cn1c(-c2ccc(F)cc2)cc2onc(-c3ccccc3Cl)c2c1=O,6.78% (inactive)
14,COc1cccc(-c2cc3nc4c(c(N5CCC6(CC5)OCCO6)n3n2)CCCC4)c1,7.88% (inactive)
15,CC(=O)c1cc(CN2CCC(n3nccc3NC(=O)c3ccccc3Cl)CC2)cs1,-6.73% (inactive)
16,Cc1noc(C)c1C(=O)NC(C)c1ccc2c(c1)OCO2 (stereo not given),1.6% (inactive)
17,COc1ccc(N(CC(=O)Nc2cc(OC)cc(OC)c2)S(=O)(=O)c2c(C)n[nH]c2C)cc1,-9.7% (inactive)
18,COc1ccc([N+](=O)[O-])cc1NC(=O)c1ccc(N(Cc2ccccc2C)S(C)(=O)=O)cc1,13.5% (inactive)
19,Cc1ccc(SC(CC(=O)c2ccc(C(C)(C)C)cc2)C(=O)O)cc1 (stereo not given),14.6% (inactive)
20,NC(=O)NC(=O)C(OC(=O)CCNS(=O)(=O)c1ccccc1)c1ccccc1 (stereo not given),1.93% (inactive)
21,CCCC(C)C(=O)NCc1ccncc1 (stereo not given),8.22% (inactive)
22,CC(C)NC(=O)N1Cc2cc(C(=O)NCC(F)(F)F)nc(-c3cccc(-c4cc5ccccc5o4)c3)c2[C@@H]1CCO,9.45% (inactive)
23,CCN(CCCNC(=O)c1ccc2c(c1)NC(=O)CN2C)c1cccc(C)c1,71.7% (active)

row,Structure (SMILES),inhibition
1,COc1ccc(C(=O)Nc2ccccc2C(=O)N/N=C/c2ccc(O)c(OC)c2)cc1,84.9% (active)
2,Cc1cc(Nc2cccc(C)c2C)n2ncnc2n1,3.52% (inactive)
3,O=C(COC(=O)c1ccc(Cl)nc1)NCc1ccc2c(c1)OCO2,-7.63% (inactive)
4,Cc1ccc(OCCCC(=O)NC(C)c2ccccc2)c(C)c1 (stereo not given),-19.3% (inactive)
5,CC(C)c1ccccc1OCC(O)CN(CC(O)COc1cccc2ccccc12)C(C)C (stereo not given),65.6% (active)
6,CN(C(=O)Nc1ccc(Cl)cc1)n1cnc2ccccc2c1=O,-48.7% (inactive)
7,CN1CCCN(S(=O)(=O)c2ccc3c(c2)OCCO3)CC1,-12.9% (inactive)
8,O=C(Nc1ccc(N2CCOCC2)nc1)c1c(F)cccc1F,-14.2% (inactive)
9,Cc1ccnc(NC(=O)CCNS(=O)(=O)c2ccc(C)c(C)c2)c1,29.5% (inactive)
10,Cn1c(=O)c2c(nc(Br)n2CCSc2nc3ccccc3o2)n(C)c1=O,-10.2% (inactive)
11,O=C(COC(=O)c1ccncc1)c1ccccc1,-18.8% (inactive)
12,CC1(C)Cc2c(sc(NC(=O)C(=O)NCC3CCCO3)c2C(=O)O)CO1 (stereo not given),-13.6% (inactive)
13,COc1ccc(Cc2nnc(SCC(=O)Nc3ccc(C)c(C)c3)o2)cc1OC,8.78% (inactive)
14,N#Cc1c(NC(=O)CCCN2C(=O)c3ccccc3C2=O)oc(-c2ccccc2)c1-c1ccccc1,-11.3% (inactive)
15,FC(F)(F)Oc1ccccc1C(c1nnnn1C1CCCCC1)N1CCN(C/C=C/c2ccccc2)CC1 (stereo not given),5.81% (inactive)
16,CC1O[C@H](OC2C(COC3OC(CO)C(O)[C@H](O)C3O)OC(OC3CC[C@]4(C)C(CC[C@@]5(C)[C@@H]4C=C[C@]46OC[C@@]7(CCC(C)(C)C[C@H]74)C(O)C[C@@]56C)C3(C)C)C(O)C2O)C(O)C(O)C1O (stereo not given in full),-9.36% (inactive)
17,COc1ccc(N2CCN(C(=O)CNC(=O)c3ccc(C(C)(C)C)cc3)CC2)cc1,-17.8% (inactive)
18,Cc1ccc(C2=NN(C(=O)COc3ncnc4ccccc34)C(c3ccco3)C2)cc1 (stereo not given),3.07% (inactive)
19,COc1ccc(C2/C(=C(/O)c3ccc4c(c3)CC(C)O4)C(=O)C(=O)N2Cc2ccncc2)cc1 (stereo not given),-12.1% (inactive)
20,COc1ccc(CCN2C(=O)c3[nH]nc(-c4ccccc4O)c3C2c2ccc(C)cc2)cc1OC (stereo not given),22.8% (inactive)
21,COc1ccc(N2CC(C)Cn3c2nc2c3c(=O)n(Cc3ccccc3F)c(=O)n2C)c(OC)c1 (stereo not given),24.4% (inactive)
22,O=C(CC1CCCCC1)NCc1ccc(F)cc1,-30.5% (inactive)
23,c1c2c(cc3sc(N4CCCCC4)nc13)OCCO2,72.6% (active)

row,Structure (SMILES),inhibition
1,Cc1cccc(C(=O)OC(C)CN2CCN(C)CC2)c1 (stereo not given),58% (active)
2,CSCCNCc1cn(-c2ccc(F)cc2F)nc1-c1ccccc1C,1.03% (inactive)
3,O=C(/C=C/NCc1ccc(F)cc1)c1ccccc1,-45.6% (inactive)
4,COC(=O)c1ccc(C)c(NC(=O)C2CC(=O)N(C3CCCC(C)C3C)C2)c1 (stereo not given),-0.78% (inactive)
5,Cc1ccc(OCCCC(=O)Nc2ccc3c(c2)OCCO3)cc1,17.8% (inactive)
6,COC(=O)C1(S(=O)(=O)C2(C(=O)OC)CCCC2)CCCC1,10.4% (inactive)
7,Cc1ccc(NNC(=O)C2CCC2)cc1C,-8.76% (inactive)
8,OC[C@@H]1CN(Cc2ccc(F)cc2)C[C@H](n2cnc3c(NC4CCCC4)ncnc32)O1,-11.8% (inactive)
9,CCCc1ccc(-c2c(C)sc(NC(=O)c3ccnn3C)c2C#N)cc1,61.4% (active)
10,Cc1cc(S(=O)(=O)NC2CCCCC2)ccc1OCC(=O)NCc1cccnc1,-5.71% (inactive)
11,Cc1cc(=O)oc2c(C)c(OCC(=O)NCCc3ccc(S(N)(=O)=O)cc3)ccc12,-2.4% (inactive)
12,O=C(NCc1nnc(SCC(=O)N2CCC(Cc3ccccc3)CC2)o1)c1ccco1,3.48% (inactive)
13,CCC(=O)Nc1ccccc1C(=O)N1CCN(Cc2ccccc2)CC1,12.5% (inactive)
14,CSc1ncnc2c1ncn2CC(=O)C1CCC2C3CCC4=CC(=O)CCC4(C)C3CCC12C (stereo not given),76.2% (active)
15,O=C(NN=Cc1ccc2c(c1)CCC2)c1ccccc1O,-55% (inactive)
16,CCOc1ccc2c(c1)c(=O)c(S(=O)(=O)c1ccc(C)cc1)cn2CC,0.7% (inactive)
17,COc1cc(NC(=O)COc2ccccc2Cl)ccc1NC(=O)C(C)C,-6.06% (inactive)
18,COc1ccc(-c2nc3ccc(Br)cn3c2Cc2ccc(C)cc2)cc1OC,-36.6% (inactive)
19,COc1cccc(NC(=O)C(Sc2nc3ccccc3c(=O)n2CC(C)C)c2ccccc2)c1 (stereo not given),-17.8% (inactive)
20,CN(CCc1ccccn1)C(=O)c1ccc(OC2CCN(Cc3ccccn3)CC2)cc1,50.2% (active)
21,C[N+](C)(C)CCNC(=O)c1c[nH]c2ccccc12,-5.29% (inactive)
22,COCCNc1ncnc2c1ncn2[C@H]1CN(Cc2ccc(OC)cc2)C[C@@H](CO)O1,-16.1% (inactive)
23,O=C1/C(=C\Nc2ccccc2)CCN1c1ncccn1,-49.4% (inactive)

row,Structure (SMILES),inhibition
1,COc1ccc(C(=O)OCC(=O)Nc2cccc(C(C)=O)c2)cc1OC,10.5% (inactive)
2,C=CCn1c(COc2ccccc2F)nnc1SCC(=O)N1CC(=O)Nc2ccccc21,-21.6% (inactive)
3,c1ccc(CN2CCC(N=C3NN=C(c4ccc5c(c4)OCCO5)CS3)CC2)cc1,77.6% (active)
4,CCN(CC)CCNC(=O)c1sc2ncn(CC(=O)Nc3ccc(C)c(Cl)c3)c(=O)c2c1C,6.8% (inactive)
5,CC(=O)c1ccc(NC(=O)C(C)N(C)CC(=O)Nc2ccccc2Cl)cc1 (stereo not given),7.44% (inactive)
6,COc1cccc(-c2cc3nc(NCc4ccccc4OC)n(C)c(=O)c3s2)c1,-20.1% (inactive)
7,CC(C)n1cnc2c(Nc3cccc(Cl)c3)nc(N(CCO)CCCO)nc21,50.8% (active)
8,CCOC(=O)C(=Cc1ccccc1)C(=O)c1ccccc1,55% (active)
9,O=C(NC1=CC(=O)c2ccccc2C1=O)c1ccccc1,63.7% (active)
10,COc1cccc(N2CCN(C(=O)C3CCCN(S(=O)(=O)c4cnc[nH]4)C3)CC2)c1 (stereo not given),-3.43% (inactive)
11,Cc1nc(Nc2ccc3c(c2)OCCO3)c2nnn(Cc3ccccc3Cl)c2n1,82.3% (active)
12,COc1cccc(-c2cc(NC(C)=O)c3ncc(-c4cccc(C(C)=O)c4)n3c2)c1,12.8% (inactive)
13,Cc1csc(NC(=O)NC2(C(F)(F)F)Oc3ccccc3O2)n1,-1.84% (inactive)
14,CN(CC(=O)Nc1ccc(Cl)c(C(F)(F)F)c1)C(=O)CCC(=O)c1ccccc1,29.4% (inactive)
15,COc1ccc(C(=NN)c2ccc(OC)cc2)cc1,-42.8% (inactive)
16,COc1ccc(CNC(=O)CCC(=O)Nc2nnc(C(C)C)s2)cc1,-5.09% (inactive)
17,C/C(CC(=O)Nc1ccc(C)cc1C)=N\NC(=O)C(C)C,7.58% (inactive)
18,O=C(CSc1nc(Nc2ccccc2)nc(N2CCOCC2)n1)Nc1cc(Cl)ccc1O,64.7% (active)
19,CC(Nc1nc(N2CCCC2)nc2ccccc12)c1ccccc1 (stereo not given),5.36% (inactive)
20,CCOc1ccc(C(=O)Nc2cc(Cl)ccc2-n2cncn2)cc1OC,-3.58% (inactive)
21,O=C(Nc1cccc(S(=O)(=O)Nc2ccc(Cl)cc2)c1)c1ccc2c(c1)OCCO2,56.2% (active)
